A selection: hits, their analogues and other compounds. The true share with any hit is near 3.7%.
HTT-AS act: Primary qHTS for Identification of Small Molecule Activators of Huntingtin-Antisense Promoter Activity. AID 1508624, 2021. Potency, µM (highest dose often 57.5 µM), for the others: at the highest dose activity change, positive = activation, hits mostly activators. HEK293 HTT-AS promoter firefly luciferase reporter, 24 h; response scale: percent change from vehicle, -100% = no light. 0.24% of 48,000 active; further: potency means the concentration at half of the fitted maximal effect; nearly all actives have a fitted effect of over 55% in size
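Firefly luciferase readout (Dual-Glo, 10 min RT) after 24 h, 37 °C compound exposure (final up to 57.5 uM) of HEK293 reporter cells cultured 24 h beforehand; PTC124 at 50 uM final as control inhibitor; activity scaled vehicle 0%, zero RLU -100%.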
GPR32 ag: qHTS for Agonists of Human Resolvin D1 Receptor DRV1; Probable G-protein coupled receptor 32 (Homo sapiens), O75388; AID 1346428, 2018; 2.5% of 48,000 active; CHO-K1 GPR32 beta-arrestin PathHunter luminescence, 90 min; zero percent set by DMSO-only wells; activation, % at 76.9 µM;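 active means activation of at least 60% and not above a set upper limit, about 1 call in 100 departs from these limits; inconclusive means activation of 40% to 60%, or above that upper limit; inactive means activation under 40%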; further: 0% is about no effect
Target sequence (O75388 whole entry, looked up): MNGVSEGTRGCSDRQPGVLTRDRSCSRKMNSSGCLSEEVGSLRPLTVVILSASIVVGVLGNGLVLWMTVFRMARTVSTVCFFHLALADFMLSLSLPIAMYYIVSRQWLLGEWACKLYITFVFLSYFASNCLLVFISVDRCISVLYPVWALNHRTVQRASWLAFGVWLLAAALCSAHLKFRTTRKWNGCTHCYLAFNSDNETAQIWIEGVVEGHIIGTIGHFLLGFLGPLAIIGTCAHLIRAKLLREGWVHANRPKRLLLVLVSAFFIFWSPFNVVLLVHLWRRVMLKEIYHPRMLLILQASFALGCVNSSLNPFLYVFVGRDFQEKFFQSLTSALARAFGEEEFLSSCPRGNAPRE
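PathHunter enzyme-fragment complementation, CHO-K1 GPR32 stable line; 2,500 cells/well, overnight attach; cpd 90 min 37 °C 5% CO2; detection reagent 1 h RT; chemiluminescence. DMSO = EC0.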
HTT promoter inh: Primary qHTS for Identification of Small Molecule Inhibitors of Huntingtin Promoter Activity. HEK293 HTT promoter firefly luciferase reporter, 24 h. Potency, µM (titrated, usually from 57.5 µM), inactives show top-dose activity change, negative = inhibition, actives largely listed as inhibitors. 0.93% of 48,000 active; further: potency means the concentration at half of the fitted maximal effect; nearly all actives have a fitted effect of over 50% in size
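Firefly luciferase readout (Dual-Glo, 10 min RT) after 24 h, 37 °C compound exposure (final up to 57.5 uM) of HEK293 reporter cells cultured 24 h beforehand; PTC124 at 50 uM final as control inhibitor; activity scaled vehicle 0%, zero RLU -100%.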
* hit, by the source's call; ? = inconclusive; / = no result given; ! = a repeat was not active; [ ] = dose if it differs, or a comment. Unless noted, the call rests on the fitted dose curve; in most records, active means well fitted curve in the direction sought with a large enough effect; inconclusive means small, poorly fitted or top-dose-only effect, or another doubt; inactive means no such curve, though single readings can be large; an effect the other way counts as inactive or inconclusive.

SMILES	HTT-AS act	GPR32 ag	HTT promoter inh
COc1ccc2oc(=O)c(-c3nc4ccc(C)cc4[nH]3)cc2c1	8%	4	22%
COc1cc(C=C2CCC/C(=C\c3ccc(O)c(OC)c3)C2=O)ccc1O	-80%	-44	?
CN1CCN(c2ccc(-c3nc(-c4ccccc4)no3)cc2[N+](=O)[O-])CC1	-90%	83*	?
COc1ccccc1NC(=O)CC1Sc2ccc(C(F)(F)F)cc2NC1=O (configuration not stated)	-17%	64*	-4%
Cc1ccc(CCNC(=O)C2CCCN(Cc3nc(-c4cccc(Cl)c4)oc3C)C2)cc1 (configuration not stated)	-65%	-6	-23%
O=C(COc1ccccc1[N+](=O)[O-])N1CCC(c2nc3ccccc3o2)CC1	-13%	-4	-12%
C[C@H](NCc1ccc2c(c1)nc(NC(=O)c1ccc(-c3cn[nH]c3)s1)n2CCc1ccccc1)C(C)(C)C	-43%	/	?
CCOC(=O)[C@@H](N)Cc1ccc(-c2cc(O[C@H](c3ccc(Cl)cc3-n3ccc(C)n3)C(F)(F)F)nc(N)n2)cc1	-19%	/	-7%
Cc1cccc(NC(=O)Cn2nc3c4ccccc4n(Cc4ccccc4)cc-3c2=O)c1	-13%	?	-8%
CN1CCN(CCCN2c3ccccc3Sc3ccc(C(F)(F)F)cc32)CC1	-59%	64*!	?
CCOC(=O)c1ccc(NC(=O)CSc2nccn2Cc2ccc(OC)cc2)cc1	-27%	-6	?
CCCCCn1c(=O)[nH]c2cc(C(=O)N3CCN(c4cccc(OC)c4)CC3)ccc2c1=O	-35%	36	?
O=C(CCCn1c(=O)c2sccc2n(Cc2c(F)cccc2Cl)c1=O)NCc1ccccc1	6%	0	-2%
CC=CC(=O)N(CC)c1ccccc1C	-40%	/	-10%
COc1ccc(CCNC(=O)Cn2nnc(-c3cccc(C(F)(F)F)c3)n2)cc1OC	-7%	-9	17%
COC(=O)c1cc2sc(Cl)cc2n1Cc1c(C)cc(C)cc1C	11%	-6	-7%
COc1ccc(-c2nc(CSCC(=O)N3CCN(c4ccccc4F)CC3)c(C)o2)cc1	-66%	14	28µM*
CCOc1ccccc1N(CC)C(=O)c1cc2c(=O)n(CC)c3ccccc3c2s1	-48%	-27	?
Cc1ccccc1CN1C(=O)C(O)(c2c[nH]c3ccccc23)c2cc(Cl)ccc21 (configuration not stated)	-26%	?	-15%
Cc1noc(C)c1S(=O)(=O)N1CCC(C(=O)Nc2ccc(Br)cc2)CC1	-28%	5	-28%
COC(=O)c1ccc(OCC2c3cc(OC)c(OC)cc3CCN2C(=O)c2cccc(C)c2)cc1 (configuration not stated)	-37%	-10	-54%
CC(=O)N(C)C1(c2ccccc2)CCN(CCC[C@]2(c3ccc(Cl)c(Cl)c3)CCCN(C(=O)c3ccccc3)C2)CC1	-26%	/	?
CCN1CCN(C(c2ccc(SC)cc2)c2c(O)cc(C)n(CCOC)c2=O)CC1 (configuration not stated)	-19%	-9	-12%
C[C@@H](O)[C@H]1C(=O)N2C(C(=O)OCOC(=O)C(C)(C)C)=C(SC3CN(C4=NCCS4)C3)[C@H](C)[C@H]12	-20%	/	2%
CC1CCN(c2nnc(-n3cccc3CNc3cccc(F)c3)s2)CC1	-71%	-4	5.6µM*
SMILES	HTT-AS act	GPR32 ag	HTT promoter inh
O=c1cc(-c2ccccc2)oc2cc(O)cc(O)c12	24µM*	/	43%
COc1ccc(NC(=O)c2sc3nc4c(cc3c2N)CCCCCC4)cc1	-36%	74*	?
COc1ccc(NC(=O)C2CCN(S(=O)(=O)c3ccc4c(c3)CCCC(=O)N4)CC2)cc1OC	-6%	-21	-4%
CCCCCC=CCC=CCCCCCCCC(=O)OCC	-2%	63*	-2%
COc1cccc(NC(=O)C(=O)NCC(c2ccc3c(c2)OCO3)N2CCOCC2)c1 (configuration not stated)	4.5µM*	-10	93%
C/C(=N\O)[C@@H](C)NCC(C)(C)CN[C@H](C)/C(C)=N/O	-14%	118*	-6%
CCc1cccc(NCc2ccccc2-c2nnc(-c3ccccc3Cl)o2)c1	?	-18	57%
CC(=O)Nc1ccc(NC(=O)CSc2nccn2Cc2ccc3c(c2)OCO3)cc1	-12%	0	?
COc1ccccc1-n1c(=O)n(C)c2c(C(N)=O)nc(-c3cc(OC)c(OC)c(OC)c3)nc21	-19%	-3	-14%
Cc1cc(C)cc(NC(=O)COc2cccc3c(=O)n(C)ccc23)c1	-19%	86*	-13%
O=C(CCNS(=O)(=O)c1ccc2c(c1)CCN2C(=O)C1CC1)N1CCN(c2cccc(C(F)(F)F)c2)CC1	-49%	74*	28µM*
Clc1ccc(C(Cn2ccnc2)OCc2ccc(Sc3ccccc3)cc2)c(Cl)c1 (configuration not stated)	-25%	-10	-18%
N#CC(=C1Nc2ccccc2S1)c1ccnc(OCc2ccc(CN3CCOCC3)cc2)n1	-46%	/	?
CCCOc1cccc(C(=O)N2CCCCC2CCN2CCCCC2)c1 (configuration not stated)	-4%	-4	-5%
COc1ccc(N2CCN(CC(O)COc3ccc(C(C)(C)C)cc3)CC2)cc1 (configuration not stated)	4%[11.5 µM]	10	-23%
Cc1ccccc1C(=O)Nc1ccc(C(=O)N2CCCC(O)c3cc(Cl)ccc32)c(C)c1 (configuration not stated)	-18%	-2	-22%
C#C[C@]1(O)CC[C@H]2[C@H]3CCc4cc(OC)ccc4[C@H]3CC[C@@]21C	?	/	-8%
CCCOCc1cc(CN2CCN(c3cccc(Cl)c3)CC2)c(O)c2ncccc12	-38%	-7	8.9µM*
O=C(Nc1cn[nH]c1-c1nc2ccc(CN3CCOCC3)cc2[nH]1)NC1CC1	-35%	/	?
COc1ccccc1N1CCN(CC(O)COc2cc(C)cc(C)c2)CC1 (configuration not stated)	-12%	34	-26%
CC(NC(=O)c1cc2sccc2n1Cc1ccc(F)cc1)c1ccccc1 (configuration not stated)	-21%	100*	-14%
COC(=O)c1ccc(NC(=O)C2CCN(C(=O)c3ccc(F)cc3)CC2)cc1	-12%	61*	-23%
Cc1cccc(-c2nc(CN3CCCC(C(=O)NCCc4ccc(Cl)cc4)C3)c(C)o2)c1 (configuration not stated)	-46%	49	32µM*
COC(=O)c1c(C)oc2ccc(N(C(=O)c3ccncc3)S(=O)(=O)c3cc(C)c(C)cc3C)cc12	-60%	-1	13µM*
CCCOC(=O)c1cccc(Nc2nc(CCC)cc(=O)[nH]2)c1	/	87*	/
SMILES	HTT-AS act	GPR32 ag	HTT promoter inh
Cc1ccc(S(=O)(=O)Nc2nc3n(n2)C(c2ccccc2Cl)C=C(c2ccccc2)N3)cc1 (configuration not stated)	-14%	?	-20%
CCOC(=O)c1cc(-c2ccccc2)n(CCC(=O)Nc2ccc(Cl)c(C(F)(F)F)c2)c1C	-51%	10	22µM*
O=c1c2cc3c(cc2nc2sc(Nc4ccccc4)nn12)OCO3	?	-4	40%
Cc1cccc(NS(=O)(=O)c2ccc3c(c2)CCN3C(=O)C2CCC2)c1	-52%	0	20µM*
CO[C@H]1C=CC=C(C)C(=O)NC2=CC(=O)C(NCCN(C)C)=C(C[C@@H](C)C[C@H](OC)[C@@H](O)[C@@H](C)C=C(C)[C@@H]1OC(N)=O)C2=O	-92%	/	?
Cc1cc2n(n1)CCCN2C(=O)Nc1ccc(F)c(Cl)c1	-6%	4	-1%
CCCn1c(=O)c2[nH]c(C34CC5CC3C[C@@H](C5)C4)nc2n(CCC)c1=O	-3%	/	4%
COc1ccc(CNC(=O)c2cc3c(=O)n(C)c4ccccc4c3n2C)c(OC)c1	-7%	20	7%
COc1ccc(CNC(=O)c2cnn(-c3ccc(C)cc3)c2-n2cccc2)cc1OC	-37%	-2	16µM*

Assay outcomes from PubChem BioAssay.
